The panel holds about 79,000 compounds, 15% with a hit somewhere; the sample as a whole holds those more often. A number with no mark means an inactive call. Calls of active or inactive are those of the source. Cut-off read from the data, not from the text of the source: active = growth inhibition above about 70%; inactive = the rest.
Columns and labels:
[1] = NCI Yeast Anticancer Drug Screen. Data for the rad50 strain (AID 155);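 note: 0% = growth of vehicle-only cultures of the same strain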; settings: S. cerevisiae rad50 strain growth inhibition; at 50.0 µM; active compounds read high
In short: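 Inhibition values express reduced yeast growth in compound-treated cultures relative to vehicle-treated controls.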

[2] = NCI Yeast Anticancer Drug Screen. Data for the mec2-1 strain (AID 157); settings: S. cerevisiae mec2-1 strain, at 50.0 µM, active compounds read high
In short: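 Vehicle-treated cultures served as reference for growth inhibition of compound-exposed mec2-1 yeast.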

[3] = NCI Yeast Anticancer Drug Screen. Data for the sgs1 mgt1 strain (AID 161);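 note: 0% = growth of cultures given vehicle only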; settings: S. cerevisiae sgs1 mgt1 strain, at 50.0 µM, active compounds read high
In short: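 Genetically altered yeast, compound exposure, growth inhibition relative to vehicle.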

[4] = NCI Yeast Anticancer Drug Screen. Data for the cln2 rad14 strain (AID 165);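 note: 0% = growth equal to vehicle treated cultures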; settings: S. cerevisiae cln2 rad14 strain, at 50.0 µM, active compounds read high
In short: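 Each compound was tested on cln2 rad14 yeast. Inhibition of growth was calculated against vehicle-exposed controls.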

[5] = NCI Yeast Anticancer Drug Screen. Data for the bub3 strain (AID 167); settings: S. cerevisiae bub3 mutant strain, at 50.0 µM, active compounds read high
In short: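 Steps: expose the mutant yeast strain to compound; grow alongside vehicle-treated cultures; measure growth; express inhibition against the vehicle cultures.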

[6] = NCI Yeast Anticancer Drug Screen. Data for the mlh1 rad18 strain (AID 175); settings: S. cerevisiae mlh1 rad18 strain growth inhibition; at 50.0 µM; active compounds read high
In short: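 Vehicle-treated cultures served as the reference for growth inhibition in a yeast strain carrying DNA damage repair alterations exposed to each compound.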

Q: What does the source list for Cc1ccc(OC(=O)c2ccccc2)cc1CC(Cl)(Cl)Cl?
A: growth inhibition [1]: -0.75%; growth inhibition [2]: -6%; growth inhibition [3]: -9.3%; growth inhibition [4]: -19.3%; growth inhibition [5]: 2.8%; growth inhibition [6]: -14.3%

Q: For NCCCOC12CC3CC(CC(C3)C1)C2, which growth inhibition [1] is on record?
A: The growth inhibition was 6.1%.

Q: And the growth inhibition [2]?
A: Its growth inhibition is -4.05%.

Q: And the growth inhibition [3]?
A: The growth inhibition was 38.8%.

Q: And the growth inhibition [4]?
A: The growth inhibition was -50.4%.

Q: What about the growth inhibition [5] of the same compound?
A: Its growth inhibition is 7.6%.

Q: And the growth inhibition [6]?
A: The growth inhibition was 15.8%.

Q: For COC1=C(OC)C(=O)C(C(=O)CCCCC(=O)O)=C(C)C1=O, which growth inhibition [1] is on record?
A: Its growth inhibition is 4.8%.

Q: And the growth inhibition [2]?
A: The growth inhibition was 0.5%.

Q: And the growth inhibition [3]?
A: Its growth inhibition is 8.5%.

Q: What about the growth inhibition [4] of the same compound?
A: The growth inhibition was -35.4%.

Q: And the growth inhibition [5]?
A: Its growth inhibition is 2.9%.

Q: What about the growth inhibition [6] of the same compound?
A: The growth inhibition was 13.9%.

Q: Which results are given for N=C(N)n1ncc2c1CCCC2=O?
A: growth inhibition [1]: -17.4%; growth inhibition [2]: 19.9%; growth inhibition [3]: -6.1%; growth inhibition [4]: -20.2%; growth inhibition [5]: 6.1%; growth inhibition [6]: 1.75%

Q: Which results are given for O=C(O)Cn1cc(I)c(=O)c(I)c1?
A: growth inhibition [1]: -40.4%; growth inhibition [2]: -43.7%; growth inhibition [3]: -7.2%; growth inhibition [4]: 3.15%; growth inhibition [5]: -10.3%; growth inhibition [6]: -28%

Q: Which results are given for Cc1ccc(S(=O)(=O)N/N=C2/C(=N/NS(=O)(=O)c3ccc(C)cc3)C3CCC2C3)cc1?
A: growth inhibition [1]: 6.7%; growth inhibition [2]: 4.85%; growth inhibition [3]: -2.75%; growth inhibition [4]: -29.2%; growth inhibition [5]: -1.7%; growth inhibition [6]: -6.45%

Q: For O=Nc1ccc(O)cc1Cc1ccccc1, which growth inhibition [1] is on record?
A: The growth inhibition was -10.4%.

Q: And the growth inhibition [2]?
A: The growth inhibition was -5.95%.

Q: And the growth inhibition [3]?
A: The growth inhibition was -19.8%.

Q: And the growth inhibition [4]?
A: Its growth inhibition is -5.3%.

Q: What about the growth inhibition [5] of the same compound?
A: Its growth inhibition is 5.1%.

Q: What about the growth inhibition [6] of the same compound?
A: The growth inhibition was -1.5%.

Q: With O=c1oc2c(Cl)cc(Cl)cc2cc1-c1nc2ccccc2[nH]1 as the compound, how does the growth inhibition [1] read?
A: Its growth inhibition is 29.1%.

Q: And the growth inhibition [2]?
A: The growth inhibition was 38.2%.

Q: And the growth inhibition [3]?
A: Its growth inhibition is 15.6%.

Q: What about the growth inhibition [4] of the same compound?
A: The growth inhibition was 9.65%.

Q: What about the growth inhibition [5] of the same compound?
A: The growth inhibition was 14.1%.

Q: And the growth inhibition [6]?
A: The growth inhibition was 12.6%.

Q: Which growth inhibition [1] does the source give for CC(=O)NC(C)c1ccc(N=NN2CCCC2)cc1 (centres undefined) here?
A: Its growth inhibition is 19.6%.

Q: What about the growth inhibition [2] of the same compound?
A: Its growth inhibition is -6%.

Q: And the growth inhibition [3]?
A: The growth inhibition was 20%.

Q: What about the growth inhibition [4] of the same compound?
A: The growth inhibition was 19.9%.

Q: What about the growth inhibition [5] of the same compound?
A: Its growth inhibition is 25.3%.

Q: What about the growth inhibition [6] of the same compound?
A: Its growth inhibition is -30.5%.

Q: What does the source list for O=c1[nH]c2c([N+](=O)[O-])cc(Cl)cc2nc1/C=C(\O)c1cccnc1?
A: growth inhibition [1]: 18.4%; growth inhibition [2]: 0.7%; growth inhibition [3]: 33.8%; growth inhibition [4]: 36.2%; growth inhibition [5]: 4.25%; growth inhibition [6]: 45.1%

Q: Which results are given for O=C(/C=C/c1ccccc1)c1cccc([N+](=O)[O-])c1?
A: growth inhibition [1]: 26%; growth inhibition [2]: 14.6%; growth inhibition [3]: 21.4%; growth inhibition [4]: 54.9%; growth inhibition [5]: 41.9%; growth inhibition [6]: 4.4%

Q: Which growth inhibition [1] does the source give for O=C1C2=C(c3ccccc31)C(c1ccccc1Cl)N1C(=O)CCSC1=N2 (centres undefined) here?
A: Its growth inhibition is 2.9%.

Q: What about the growth inhibition [2] of the same compound?
A: Its growth inhibition is 0.4%.

Q: What about the growth inhibition [3] of the same compound?
A: Its growth inhibition is 13.9%.

Q: What about the growth inhibition [4] of the same compound?
A: The growth inhibition was 8.85%.

Q: And the growth inhibition [5]?
A: Its growth inhibition is 4.65%.

Q: And the growth inhibition [6]?
A: Its growth inhibition is -3.45%.

Q: With O=C(NCCO)Nc1ccccc1F as the compound, how does the growth inhibition [1] read?
A: Its growth inhibition is 10.2%.

Q: And the growth inhibition [2]?
A: Its growth inhibition is 3.65%.

Q: What about the growth inhibition [3] of the same compound?
A: The growth inhibition was -3.65%.

Q: What about the growth inhibition [4] of the same compound?
A: Its growth inhibition is -27.3%.

Q: And the growth inhibition [5]?
A: Its growth inhibition is -7.75%.

Q: What about the growth inhibition [6] of the same compound?
A: The growth inhibition was 5.55%.

Q: Which results are given for CCOC(=O)c1cnc(SCc2ccccc2)[nH]c1=O?
A: growth inhibition [1]: -6.1%; growth inhibition [2]: -9.8%; growth inhibition [3]: -17.7%; growth inhibition [4]: -3.7%; growth inhibition [5]: -16.6%; growth inhibition [6]: -13.3%

Q: Which growth inhibition [1] does the source give for CC(C)=NNC(=S)NC12CC3CC(CC(C3)C1)C2 here?
A: Its growth inhibition is 29.4%.

Q: What about the growth inhibition [2] of the same compound?
A: Its growth inhibition is 39.3%.

Q: And the growth inhibition [3]?
A: The growth inhibition was 25.1%.

Q: What about the growth inhibition [4] of the same compound?
A: Its growth inhibition is -8.7%.

Q: And the growth inhibition [5]?
A: The growth inhibition was 48.7%.

Q: And the growth inhibition [6]?
A: The growth inhibition was 35%.

Q: For Clc1ccc(C2OCCCO2)cc1, which growth inhibition [1] is on record?
A: Its growth inhibition is -21.1%.

Q: And the growth inhibition [2]?
A: Its growth inhibition is 7.8%.

Q: And the growth inhibition [3]?
A: The growth inhibition was -9.7%.

Q: What about the growth inhibition [4] of the same compound?
A: The growth inhibition was 10.2%.

Q: And the growth inhibition [5]?
A: Its growth inhibition is -8.4%.

Q: And the growth inhibition [6]?
A: The growth inhibition was -1.65%.

Q: For NC(N)=NCCS(=O)(=O)O, which growth inhibition [1] is on record?
A: The growth inhibition was 5.8%.

Q: And the growth inhibition [2]?
A: The growth inhibition was 7.35%.

Q: What about the growth inhibition [3] of the same compound?
A: The growth inhibition was -2%.

Q: What about the growth inhibition [4] of the same compound?
A: Its growth inhibition is 9.1%.

Q: And the growth inhibition [5]?
A: The growth inhibition was -2.35%.

Q: And the growth inhibition [6]?
A: Its growth inhibition is 20.4%.

Q: Which growth inhibition [1] does the source give for Nc1nc(=O)n(CCCCCCc2ccccc2)cc1-c1ccc(Cl)c(Cl)c1 here?
A: Its growth inhibition is -4.75%.

Q: What about the growth inhibition [2] of the same compound?
A: The growth inhibition was -8.95%.

Q: And the growth inhibition [3]?
A: Its growth inhibition is 8%.

Q: What about the growth inhibition [4] of the same compound?
A: Its growth inhibition is 83.7% (active).

Q: And the growth inhibition [5]?
A: The growth inhibition was 3.65%.

Q: What about the growth inhibition [6] of the same compound?
A: The growth inhibition was 0.45%.

Q: With CC(CCC(=O)O)C1CCC2C3CCC4CCCCC4(C)C3CCC12C (centres undefined) as the compound, how does the growth inhibition [1] read?
A: Its growth inhibition is 8.4%.

Q: What about the growth inhibition [2] of the same compound?
A: The growth inhibition was 41.9%.

Q: And the growth inhibition [3]?
A: Its growth inhibition is 43.3%.

Q: And the growth inhibition [4]?
A: Its growth inhibition is 17.3%.

Q: And the growth inhibition [5]?
A: The growth inhibition was 51.2%.

Q: What about the growth inhibition [6] of the same compound?
A: Its growth inhibition is 49.5%.
